BaF3 tox: reduces parental Ba/F3 cell viability, JAK2V617F counter-screen. inhibition, % at 5.6 µM. CellTiter-Glo ATP luminescence. AID 1486. 220,000 compounds, 1.1% hits;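 active = inhibition above a per-campaign cutoff, the mean inhibition of all tested compounds plus 3 SD, cut at about 27% in these data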
IEC-6 cytotox: kills IEC-6 intestinal cells in KLF5 counter-screen; IEC-6 cytotoxicity, luminescence viability; inhibition, % at 5 µM; 290,000 compounds, 0.78% hits; in the data active = inhibition above about 22%
Ba/F3 V617F tox: lowers viability of Ba/F3 cells expressing EpoR and JAK2V617F; inhibition, % at 5.6 µM; AID 1446; ATP luminescence; 220,000 compounds, 1.1% hits;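 active = inhibition above the campaign mean plus 3 SD over all tested compounds, cut at about 24% in these data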;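 also: cytokine-independent growth of Ba/F3 cells driven by EpoR plus mutant JAK2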
aSyn 5UTR inh: 5' untranslated region of α-synuclein, MLPCN primary screen; alpha-synuclein 5'UTR reporter, inhibitor activity; inhibition, % (tested at 7.5 µM); 300,000 compounds, 0.82% hits; AID 1813; in the data active = inhibition above about 60%;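 also: H4 neuroglioblastoma cells stably carrying SNCA 5'UTR luciferase fusion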
KLF5 inh: suppresses KLF5 promoter-driven expression. DLD-1 KLF5 promoter-luciferase reporter, luminescence. inhibition, % at 5 µM. 290,000 compounds, 0.23% hits;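 active = inhibition above a per-plate limit of that plate's mean compound inhibition plus 3 SD, cut at about 60% in these data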;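 also: higher means less KLF5 promoter-driven luciferase light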
APP 5UTR inh: APP translation inhibition; SH-SY5Y APP 5'UTR-luciferase reporter, luminescence; inhibition, % at 2 µM; 190,000 compounds, 0.82% hits; AID 1285;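 active = inhibition above a set limit, derived from the sample mean plus 3 SD, cut at about 45% in these data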
BaF3 tox 2: parental Ba/F3 viability inhibition for JAK2V617F counter-screen. CellTiter-Glo luminescence; cells kept alive by added IL-3. 580 compounds, 31% hits. AID 1520. shares compounds with Ba/F3 V617F tox. inhibition, % at 5.6 µM;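 active = cell growth inhibition above the hit limit set in the earlier mutant JAK2 cell screen, cut at about 27% in these data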
JAK2V617F confrm: confirmation: loss of viability in JAK2V617F-dependent Ba/F3 cells; shares compounds with Ba/F3 V617F tox; AID 1521; Ba/F3 EpoR-JAK2V617F viability, CellTiter-Glo luminescence; 580 compounds, 66% hits; inhibition, % at 5.6 µM;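 active = mean inhibition above the hit cutoff derived in the earlier primary screen, cut at about 25% in these data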;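 also: higher means lower luminescence from reduced cell ATP and viability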
Numbers stand for hits; . = inactive; / = no result shown. Shown are actives, neighbours in structure and some others; about 2.2% of the full set was active somewhere.

SMILES | BaF3 tox | IEC-6 cytotox | Ba/F3 V617F tox | aSyn 5UTR inh | KLF5 inh | APP 5UTR inh | BaF3 tox 2 | JAK2V617F confrm
COc1ccc(C)cc1NC(=O)C1CCN(C(=O)Cc2ccccc2)CC1 | . | . | 41.5 | . | . | . | . | .
Cc1nc(C)c(C(=O)NCc2ccc(Cl)cc2)o1 | . | . | . | . | . | . | / | /
CCOC(=O)N1CCN(C(=O)c2cc(-c3ccc(OCC)cc3)nc3ccccc23)CC1 | . | 23.9 | 68.2 | . | . | 78.4 | 69.2 | 94.0
CC(C)(C)c1ccc(C(=O)NCCOc2ccccc2)cc1 | / | . | / | . | . | / | / | /
Oc1ccc(-c2csc(Nc3ncccn3)n2)cc1O | . | . | 37.0 | . | . | . | 28.0 | 91.1
COC(CN(C(=O)CCl)C(C(=O)NC1CCCCC1)c1ccc(C)cc1)OC (configuration not stated) | . | . | 91 | . | . | . | . | .
O=C(NC(=S)Nc1ccc2oc(=O)ccc2c1)c1cccc(Cl)c1 | / | . | / | . | . | / | / | /
COc1ccc(N(C)S(=O)(=O)c2cccc(C(=O)Nc3ccc(-n4cnnn4)cc3)c2)cc1 | . | . | 40.4 | . | . | . | . | 25.6
O=C1CC(c2ccccc2F)c2c(c3ccccc3[nH]c2=O)O1 (configuration not stated) | . | . | . | . | . | / | / | /
O=S1(=O)N=C(N2CCN(Cc3ccc4c(c3)OCO4)CC2)c2ccccc21 | . | . | . | . | . | . | / | /
O=C(N/N=C/c1ccccc1)c1ccc(CN2C(=O)c3cccc4cccc2c34)cc1 | . | . | . | . | . | . | / | /
COc1ccc(C(=O)Nc2ccnn2C2CCN(C(=O)c3cnsn3)CC2)cc1 | / | . | / | . | . | / | / | /
O=C(Nc1ccc(Br)cn1)c1ccc(Cl)s1 | / | . | / | . | . | / | / | /
Cc1ccc(N/C(N)=N/c2nc(C)cc(C)n2)cc1 | . | . | . | . | . | . | / | /
COc1ccc(Cl)cc1NS(=O)(=O)c1cccc(C(=O)NCC(c2ccco2)N(C)C)c1 (configuration not stated) | / | . | / | . | . | / | / | /
Cc1ccc(O)c(NC(=O)C2CCCCC2)c1 | . | . | 24.9 | . | . | / | . | 50.1
CC1CCCN(S(=O)(=O)c2ccc(C(=O)Nc3nnc(-c4ccccc4Cl)o3)cc2)C1 (configuration not stated) | . | . | . | 78 | . | . | / | /
Nc1nnc(Sc2ccc(Cl)cc2[N+](=O)[O-])s1 | . | . | 65 | . | . | . | . | .
CCC(C)N(C(=O)Cn1nnc(-c2ccc(F)cc2)n1)C1CCS(=O)(=O)C1 (configuration not stated) | / | . | / | . | . | / | / | /
Cc1cc2[nH]c(=O)c(=O)[nH]c2cc1S(=O)(=O)Nc1cccc(F)c1 | / | . | / | . | . | / | / | /
N=c1c2c3c(sc2ncn1Cc1ccco1)CCCCC3 | . | . | 24.6 | . | . | . | . | .
Cc1cc(SCc2cccc(C(F)(F)F)c2)nc(=O)[nH]1 | / | . | / | . | . | / | / | /
COc1ccc(Br)cc1CSC(=N)N | . | . | . | . | . | . | / | /
Cc1csc(NC(=O)c2cc3c(C)nn(Cc4ccccc4Cl)c3s2)n1 | . | . | 35.9 | . | . | . | . | 27.5
COc1cc(/C=C2\SC(=S)N(CC(=O)NC(C)(C)C)C2=O)cc(OC)c1OC | . | . | 102 | . | . | . | . | .
SMILES | BaF3 tox | IEC-6 cytotox | Ba/F3 V617F tox | aSyn 5UTR inh | KLF5 inh | APP 5UTR inh | BaF3 tox 2 | JAK2V617F confrm
Clc1cc(/C=N\NC2=NCCN2)cc(Cl)n1 | / | / | / | . | / | / | / | /
CC(=O)c1ccc2oc3ccccc3c(=O)c2c1 | / | . | / | . | . | / | / | /
O=C(Oc1cccc2c(O)cccc12)c1ccccc1 | . | . | 24 | . | . | . | . | 67
Cn1nc(C(C)(C)C)cc1C(=O)NCc1ccc2c(c1)OCO2 | / | . | / | . | . | / | / | /
CC1=NN(c2ccccc2)C(=O)/C1=C\c1cc(C)n(-c2cccnc2)c1C | . | . | . | . | . | / | / | /
Cc1ccc(N2CCC(N3CCN(C)C(CCO)C3)CC2)cc1 (configuration not stated) | / | . | / | . | . | / | / | /
O=C1CCCc2c1[nH]c1ccc(Cl)cc21 | . | . | . | 63 | . | . | / | /
CN1CCN(Cc2cc(COCc3ccccc3)c3cccnc3c2O)CC1 | . | . | 37.8 | 99.4 | . | 72.3 | . | 28.5
Oc1ccc(CN2CCN(Cc3ccccc3)CC2)c2cccnc12 | . | . | . | . | . | . | / | /
COC(=O)c1nn(-c2ccc3c(c2)OCO3)cc1O | . | . | . | . | . | . | / | /
CCOC(=O)c1c(NC(=O)C(C)N2CCN(C(=O)c3ccco3)CC2)sc2c1CCCC2 (configuration not stated) | . | . | 27.9 | . | . | . | . | .
O=C(CCl)Nc1ccc(N=Nc2ccccc2)cc1 | . | . | 28 | . | . | . | . | 94
CCCCn1c(SCC(=O)c2ccc(O)c(O)c2)nc2ccsc2c1=O | . | . | 39.9 | . | . | . | 31.5 | 88.3
CCCCCCCC(=O)N/N=C(\C)c1ccc(O)cc1O | . | . | . | . | . | . | / | /
CCOC(=O)c1ccc(NC(=O)NCCc2ccccc2OC)cc1 | . | . | 64 | . | . | . | . | .
Cc1ccc(-c2nc3cc(NC(=O)C(C)C)ccc3o2)cc1C | . | . | . | . | . | . | / | /
Clc1cccc(CN2CCSCC2)c1Cl | / | . | / | . | . | / | / | /
CN(C(=O)CSc1nnc(N)s1)C1CCCCC1 | / | . | / | . | . | / | / | /
Oc1ccc(C=Nc2cccc3ncccc23)c(O)c1 | . | . | 52 | . | . | . | . | .
Cc1nc2cc(-c3ccccc3)sc2c(=O)n1N | . | . | 25 | 111 | 65 | . | 48 | 37
COCc1ccc(C(=O)N2CCCC(C(=O)c3ccc(SC)cc3)C2)s1 (configuration not stated) | / | . | / | . | . | / | / | /
Fc1ccc(CSc2nnc(-c3ccccn3)o2)cc1 | / | . | / | . | . | / | / | /
O=C(NC(=S)NCc1cccnc1)c1ccc([N+](=O)[O-])cc1 | . | . | . | . | . | . | / | /
O=C(CCc1ccccc1)Nc1cc(Cl)ccc1O | 28.8 | . | . | . | . | . | / | /
Oc1c(C(Nc2nc3ccccc3s2)c2ccco2)ccc2cccnc12 (configuration not stated) | . | . | 26 | 66 | . | 68 | 35 | 89
Nc1nn(-c2ccccc2)c(N)c1N=Nc1ccccc1F | . | 24 | 36 | . | . | . | 36 | 69
Nc1cccc(C2=Nc3cccc4cccc(c34)N2)c1 | . | . | 53.1 | . | . | . | . | .
O=S(=O)(Cc1ccccc1Cl)NCCc1ccc(F)cc1 | / | . | / | . | . | / | / | /
Cc1cc(Cn2nc(-c3ccccc3)cc2C(=O)NCc2cccc(Br)c2)on1 | / | / | / | . | / | / | / | /
O=C(CCl)NC(=O)NC12CC3CC(CC(C3)C1)C2 | . | . | 43 | . | . | . | . | 93
